# Test results reported in PubChem BioAssay (NCATS).
# “And” between values parts separate entries of the source, which are not always exact repeats. Equal values may be shown once. Records with an inconclusive call do not appear. The source made the active and inactive calls. The call rests on the fitted dose curve; in most records, active means well fitted inhibition curve with a large enough effect; inconclusive means small, poorly fitted or top-dose-only effect; inactive means no such curve, though single readings can be large or run the other way.
# Assay: Tertiary RLuc qRT-PCR qHTS assay for Zika virus inhibitors (AID 1347169); further: nearly all actives have a fitted effect of over 55% in size; on activity change, negative = inhibition: top concentration of the series differs between compounds
# Details: infected Vero cells, reporter luminescence, 48-72 h; series mostly up to 45.9 µM; activity change, negative = inhibition: at the top concentration
# Excerpt: Avindra Nath, Ph.D., National Institute of Neurological Disorders and Stroke (NINDS), Bethesda, MD
# Radhakrishnan Padmanabhan, Ph.D., Georgetown University (GU), Washington D.C.
# Zika Virus causes congenital defects, including microcephaly and is associated with Guillain-Barre syndrome, eningoencephalitis and myelitis in infected adult. […] Using a target-based approach, we hope to establish a screening paradigm to uncover novel, cell-active NS2B-NS3 protease (Zika Virus) specific inhibitors from NCATS' collection of small molecules using qHTS.
# Four assay panel was created to identify potential Zika Virus inhibitors. Namely, (1) GU unlinked NS2B-NS3 AMC tagged protease qHTS, (2) GU unlinked NS2B-NS3 Rhodamine tagged protease qHTS, (3) NINDS linked NS2B-NS3 AMC tagged protease qHTS, (4) NINDS linked NS2B-NS3 Rhodamine tagged protease qHTS. Identified inhibitors were re-acquired and tested against secondary confirmatory, orthogonal, and counterscreens to exclude nonspecific inhibition.
# Early Translation Branch (ETB)
# National Center for Advancing Translational Sciences (NCATS), Rockville, MD
# National Institute of Health (NIH), Bethesda, Maryland
# 1536-well recombinant virus ZIKV-RLuc (Cambodian) Assay:
# For a follow-up assay, we adapted a high throughput orthogonal assay in 1536-well plate format to use the recombinant virus ZIKV-RLuc, in Vero cells. Briefly, three microL of Vero cells derived from a green monkey cell line, were dispensed Multidrop Dispenser into a solid bottom white 1,536-well plate at a concentration of 1,000 cells per well. The plate was incubated overnight in a CO2 incubator at 37 degrees C. Compounds were delivered as a 23 nL DMSO solution by Kalypsys pintool transfer. Following compound transfer, 2 microL of ZIKV-RLuc was added at an MOI of 1-2 and incubated in a CO2 incubator for 48-72 hrs at 37 degrees C. After sufficient incubation of infected cells in test plates, live cell Renilla luciferase substrate (Promega) was added. The luminescence signal was measured after 1-1.5 hrs exposure to substrate in ViewLux reader.
# On the % scale 0 is the no-effect control and ±100 the full control effect; potency means the concentration at half of the fitted maximal effect.
SMILES,"activity change, negative = inhibition",Potency
O=c1c(O)c(-c2cc(O)c(O)c(O)c2)oc2cc(O)cc(O)c12,40.4% [at 3.57 µM] (inactive),
O=C(O)c1cn(-c2ccc(F)cc2)c2cc(N3CCNCC3)c(F)cc2c1=O,,inactive
COc1cc2c(cc1OC)C1CC(=O)C(CC(C)C)CN1CC2 (stereo not drawn),-21.7% (inactive),
S=c1nc[nH]c2nc[nH]c12,,20800 nM (active)
O=c1c(O)c(-c2ccc(O)cc2O)oc2cc(O)cc(O)c12,28.3% (inactive),
CCc1nc(N)nc(N)c1-c1ccc(Cl)cc1,,11.7 µM (active) and 16.5 µM (active)
N[C@@H](Cc1cc(I)c(Oc2cc(I)c(O)c(I)c2)c(I)c1)C(=O)O,-3.48% [at 0.566 µM] (inactive),
COc1c2occc2cc2ccc(=O)oc12,,inactive
Cc1nc(Nc2ncc(C(=O)Nc3c(C)cccc3Cl)s2)cc(N2CCN(CCO)CC2)n1,,224 nM (active)
CN(C)C(=O)[C@H](O)[C@H](Cc1ccccc1)NC(=O)c1cc2cc(Cl)ccc2[nH]1,-5% (inactive),
CC(C)C[C@H](NC(=O)[C@H](Cc1ccccc1)NC(=O)c1cnccn1)B(O)O,,37 nM (active)
Cc1nc(-c2ccc(OCC(C)C)c(C#N)c2)sc1C(=O)O,-5.66% (inactive),
Cc1c(OCC(F)(F)F)ccnc1CS(=O)c1nc2ccccc2[nH]1 (stereo not drawn),11.3% (inactive),
